The text below walks through data of PubChem BioAssay (NCATS).

Experiment [1] has as its target Calcium and integrin-binding protein 1 (Homo sapiens) (UniProt Q99828). As to the kind of experiment: Primary qHTS for Identification of Calcium Integrin Binding Protein 1 (CIB1) Competitor (AID 1508620). Further: potency means the concentration at half of the fitted maximal effect.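 On activity change, negative = inhibition: GST tagged CIB1 binding a fluorescein labelled alphaIIb integrin peptide tracer; top concentration of the series differs between compounds; on the % scale 0 is the no-effect control and ±100 the full control effect.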 The method in brief: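 Fluorescence polarization competition: CIB1-GST (1 uM final) preincubated with compound 15 min at room temperature, then FITC-labeled alphaIIb peptide (100 nM final) added for another 15 min. Polarization read at Ex 480/Em 540.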

Experiment [2] in a line: Primary qHTS for small molecule stabilizers of the endoplasmic reticulum resident proteome: Secreted ER Calcium Modulated Protein (SERCaMP) assay (AID 1508630). Further: on the % scale 0 is the no-effect control and ±100 the full control effect. The essentials: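 GLuc-SERCaMP-expressing SH-SY5Y cells, pretreated 16 h with compound, are challenged with thapsigargin to empty ER calcium stores; after 4 h, coelenterazine is added directly to the medium and luminescence is imaged.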
On the technique in general: In qHTS, concentration-response curves come from the screen itself.

The nature of experiment [3]: A High-Content qHTS Against Drug Library for the Identification of Small Molecules that Inhibit DYT1 Early Onset Primary Dystonia-Associated Cell Pathology (AID 1645839; calls by dose curve). The method in brief: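 Readout: %pathology, the punctate EGFP-TorsinA distribution from imaging, as the primary channel and cell count as the toxicity counterscreen. HEK293 Flp-In cells expressing delE TorsinA were induced with tetracycline and treated with compound for 48 h.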

In experiment [4] the target is Cytochrome P450 2D6 (Homo sapiens) (UniProt P10635). In words: Cytochrome P450 family 2 subfamily D member 6 (CYP2D6) small molecule antagonists: luciferase biochemical (cell-free) qHTS assay (AID 1645840; active means well fitted curve in the direction sought with a large enough effect in the repeat runs; an effect the other way counts as inactive or inconclusive; further: nearly all actives have a fitted effect of over 55% in size; further: potency means the concentration at half of the fitted maximal effect). The essentials:
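P450-Glo luminescent screen: recombinant CYP2D6 enzyme–proluciferin substrate mix preincubated with compound 10 min at room temperature, then NADPH regeneration added for 1 h at room temperature. Detection reagent added for 20 min; luciferin light read as relative luminescence units.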

The target in experiment [5] is Cytochrome P450 2C9 (Homo sapiens) (UniProt P11712). As to the kind of experiment: Cytochrome P450 family 2 subfamily C member 9 (CYP2C9) small molecule antagonists: luciferase biochemical (cell-free) qHTS assay (AID 1645842; active means well fitted curve in the direction sought with a large enough effect in the repeat runs; an effect the other way counts as inactive or inconclusive; further: nearly all actives have a fitted effect of over 55% in size; further: potency means the concentration at half of the fitted maximal effect). The essentials:
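Luminescence, after 20 min with luciferin detection reagent, reflected CYP2C9 turnover during a 1 h NADPH-driven reaction at 37C. Enzyme-substrate mix contained 0.4% bovine serum albumin and was preincubated with compound 10 min at room temperature.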

Experiment [6] can be described thus: Cytotoxicity counterscreen for inhibitors of SARS-CoV-2 cell entry (AID 1645845; calls by dose curve; further: nearly all actives have a fitted effect of over 50% in size). The method in brief:
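Expi293F/hACE2 cells seeded overnight; cpd pin-transferred in DMSO, 1 h preincubation, + media, 48 h 37 C 5% CO2; ATPLite 1step luminescence; normalized to cells and no cells.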

Experiment [7] in a line: Primary qHTS to identify inhibitors of SARS-CoV-2 cell entry (AID 1645846; calls by dose curve; further: nearly all actives have a fitted effect of over 45% in size). The following applies: activity change, negative = inhibition: at 57.1 µM (top of the series) unless noted. The method in brief:
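Luminescence readout (Bright-Glo luciferase) 48 h after pseudoparticle addition. HEK293-ACE2 cells, 1500/well; compound pre-incubation 1 h; Normalized to spike PP and bald PP.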

The target of a further experiment is Papain (Carica papaya) (UniProt P00784). As to the kind of experiment: Primary qHTS assay for inhibitors of the protease papain (AID 1645873).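 Further: papain turnover of Z-FR-AMC read as the AMC fluorescence gain over 10 min; on the % scale 0 is the no-effect control and ±100 the full control effect.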
Papain (Carica papaya), sequence (P00784 whole entry, looked up, the tested form may be a part): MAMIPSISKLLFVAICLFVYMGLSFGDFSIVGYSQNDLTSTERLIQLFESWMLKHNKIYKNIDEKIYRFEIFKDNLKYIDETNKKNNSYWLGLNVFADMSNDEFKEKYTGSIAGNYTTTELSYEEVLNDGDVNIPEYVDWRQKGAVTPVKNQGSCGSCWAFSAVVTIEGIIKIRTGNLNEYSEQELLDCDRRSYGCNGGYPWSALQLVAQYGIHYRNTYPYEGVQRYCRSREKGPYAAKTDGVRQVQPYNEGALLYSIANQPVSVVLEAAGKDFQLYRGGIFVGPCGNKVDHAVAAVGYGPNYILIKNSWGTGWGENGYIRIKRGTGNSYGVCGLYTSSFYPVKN
A short description of experiment [8]: Primary qHTS for inhibitors of nuclear receptor binding SET domain protein 2 (NSD2) in an isogenic RCH-ACV NSD2 p.E1099K mutant (9B) (AID 1645876). Further: nearly all actives have a fitted effect of over 70% in size. Further: potency means the concentration at half of the fitted maximal effect.
The nature of experiment [9]: Primary qHTS for inhibitors of nuclear receptor binding SET domain protein 2 (NSD2) in an RCH-ACV wild type WT cells (2C) (AID 1645877). Further: nearly all actives have a fitted effect of over 70% in size. Further: potency means the concentration at half of the fitted maximal effect.
Experiment [10] can be described thus: Counterscreen qHTS for small molecule stabilizers of the endoplasmic reticulum resident proteome: GLuc-NoTag assay (AID 1508627).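 Further: SH-SY5Y cells given compound then 100 nM thapsigargin to empty ER calcium; 0% = thapsigargin alone and -100% = DMSO vehicle control.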 The essentials:
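SH-SY5Y cells stably expressing constitutively secreted GLuc (no SERCaMP tag) were pre-incubated 5 h, treated with compound for 19 h, then 100 nM thapsigargin for 4 h at 37C; medium GLuc read by coelenterazine luminescence.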
(A counterscreen serves to expose hits that act by an unwanted route or on another target.)

Experiment [11] is described as follows: Confirmatory qHTS for small molecule stabilizers of the endoplasmic reticulum resident proteome: Secreted ER Calcium Modulated Protein (SERCaMP) assay (AID 1508628). Further: on the % scale 0 is the no-effect control and ±100 the full control effect; nearly all actives have a fitted effect of over 40% in size. The essentials:
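SH-SY5Y cells stably expressing GLuc-SERCaMP, treated 16 h with compound (primary 1.53, 7.67, 38.3 uM; confirmation 11 concentrations, up to 76.6 uM), then 100 nM thapsigargin for 4 h. Secreted Gaussia luciferase in medium read by coelenterazine luminescence.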

The nature of experiment [12]: Cell Viability qHTS for small molecule stabilizers of the endoplasmic reticulum resident proteome (AID 1508629).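 Further: human SH-SY5Y neuroblastoma cells carrying the GLuc-SERCaMP reporter; compound exposure about 46 h in total before the viability read; on the % scale 0 is the no-effect control and ±100 the full control effect.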 The following applies: cell viability counter-screen, 100 nM thapsigargin for final 4 h.
Experiment [13] addresses Cytochrome P450 3A4 (Homo sapiens) (UniProt P08684). In words: Cytochrome P450 family 3 subfamily A member 4 (CYP3A4) small molecule antagonists: luciferase qHTS assay (AID 1645841; active means well fitted curve in the direction sought with a large enough effect in the repeat runs; an effect the other way counts as inactive or inconclusive; further: nearly all actives have a fitted effect of over 45% in size). The method in brief:
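P450-Glo CYP3A4 enzyme with proluciferin substrate was preincubated with DMSO-dissolved compounds for 10 min at room temperature. NADPH regeneration solution started a 1 h reaction. Detection reagent stopped it, and luminescence was read after 20 min.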

Values joined by “and” are separate entries in the source; they are usually repeats but may differ in a detail not shown here. Equal values may be shown once. Records with an inconclusive call do not appear. Some compounds were tested as several samples or in several runs, with calls that do not always agree. Active and inactive are the calls of the source. Unless noted, the call rests on the fitted dose curve; in most records, active means well fitted curve in the direction sought with a large enough effect; inconclusive means small, poorly fitted or top-dose-only effect, or another doubt; inactive means no such curve, though single readings can be large; an effect the other way counts as inactive or inconclusive.

Calcium and integrin-binding protein 1 (Homo sapiens), sequence (Q99828 whole entry, looked up): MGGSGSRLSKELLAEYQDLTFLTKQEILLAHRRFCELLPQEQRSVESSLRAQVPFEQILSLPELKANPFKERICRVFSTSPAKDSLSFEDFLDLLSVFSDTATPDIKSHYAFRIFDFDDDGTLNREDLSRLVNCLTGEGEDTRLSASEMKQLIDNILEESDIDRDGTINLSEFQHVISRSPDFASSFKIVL
Cytochrome P450 3A4 (Homo sapiens), sequence (P08684 whole entry, looked up): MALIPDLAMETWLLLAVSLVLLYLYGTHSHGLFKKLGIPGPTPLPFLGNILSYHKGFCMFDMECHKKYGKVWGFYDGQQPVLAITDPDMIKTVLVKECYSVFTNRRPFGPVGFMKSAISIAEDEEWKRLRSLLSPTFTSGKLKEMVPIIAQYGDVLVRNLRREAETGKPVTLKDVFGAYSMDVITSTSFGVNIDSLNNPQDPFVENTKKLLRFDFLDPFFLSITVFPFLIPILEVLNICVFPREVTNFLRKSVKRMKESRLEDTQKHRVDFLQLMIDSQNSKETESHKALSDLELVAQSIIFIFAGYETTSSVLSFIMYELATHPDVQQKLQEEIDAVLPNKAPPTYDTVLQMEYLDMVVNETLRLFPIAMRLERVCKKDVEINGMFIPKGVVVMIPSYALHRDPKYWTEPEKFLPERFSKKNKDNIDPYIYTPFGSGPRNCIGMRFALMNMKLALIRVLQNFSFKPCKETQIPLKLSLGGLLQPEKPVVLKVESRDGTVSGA
Cytochrome P450 2C9 (Homo sapiens), sequence (P11712 whole entry, looked up): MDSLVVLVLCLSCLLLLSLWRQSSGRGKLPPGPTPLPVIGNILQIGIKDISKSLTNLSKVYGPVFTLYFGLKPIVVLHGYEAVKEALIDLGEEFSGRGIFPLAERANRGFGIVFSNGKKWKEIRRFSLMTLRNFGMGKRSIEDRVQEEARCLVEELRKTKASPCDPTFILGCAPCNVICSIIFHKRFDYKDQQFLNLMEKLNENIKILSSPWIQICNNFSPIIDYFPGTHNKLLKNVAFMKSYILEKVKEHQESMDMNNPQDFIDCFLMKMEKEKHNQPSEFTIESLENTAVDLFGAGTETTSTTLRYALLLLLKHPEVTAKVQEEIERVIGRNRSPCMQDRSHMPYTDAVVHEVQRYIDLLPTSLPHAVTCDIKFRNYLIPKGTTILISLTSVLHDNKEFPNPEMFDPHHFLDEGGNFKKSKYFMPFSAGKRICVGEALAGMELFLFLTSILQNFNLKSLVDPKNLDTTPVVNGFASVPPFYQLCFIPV
Cytochrome P450 2D6 (Homo sapiens), sequence (P10635 whole entry, looked up): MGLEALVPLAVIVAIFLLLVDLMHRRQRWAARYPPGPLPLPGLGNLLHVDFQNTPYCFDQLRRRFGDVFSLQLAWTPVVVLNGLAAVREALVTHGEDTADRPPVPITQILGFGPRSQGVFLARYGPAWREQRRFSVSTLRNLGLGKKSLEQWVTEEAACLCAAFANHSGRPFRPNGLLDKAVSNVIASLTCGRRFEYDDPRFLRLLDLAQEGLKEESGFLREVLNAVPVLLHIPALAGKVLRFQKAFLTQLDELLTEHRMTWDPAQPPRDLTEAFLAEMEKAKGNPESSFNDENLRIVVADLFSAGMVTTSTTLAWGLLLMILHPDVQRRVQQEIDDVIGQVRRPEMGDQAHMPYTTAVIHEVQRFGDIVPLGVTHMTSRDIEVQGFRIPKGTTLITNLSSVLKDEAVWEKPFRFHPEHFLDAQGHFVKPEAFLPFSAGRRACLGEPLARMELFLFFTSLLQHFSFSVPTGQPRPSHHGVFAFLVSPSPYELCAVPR

In the case of `O=C(N/N=C/c1ccc([N+](=O)[O-])o1)c1cc([N+](=O)[O-])cc([N+](=O)[O-])c1O`, the Potency entry in experiment [1], in experiment [2] and in experiment [5] was “inactive” in each case. Further, in experiment [3], the call was inactive. In experiment [4], the Potency was 0.617 µM (active).

For `Cc1ncsc1CCCl`, the Potency result in [1], in experiment [2], in experiment [4], in experiment [5], in [6] and in experiment [8] was “inactive” throughout. The Potency entry in experiment [9] was “inactive”. Further, the result (in experiment [3]; with Papain (Carica papaya)) was inactive. Moreover, in experiment [7], the activity change, negative = inhibition was -22.5%.

With `C[C@@H]1CC2=CC(=O)CC[C@@H]2[C@H]2CC[C@@]3(C)[C@@H](CC[C@]3(C)O)[C@@H]21`, the Potency result in experiment [1], in [2], in experiment [4] and in experiment [5] was “inactive” each time. In experiment [3], the result was inactive.

As to `c1ccc2c(c1)sc1ccccc12`, the Potency result in [1], in [2], in experiment [4], in experiment [5], in experiment [6] and in experiment [8] was “inactive” in each case. The Potency entry in experiment [9] was “inactive”. Further, the outcome in experiment [3] was inactive. For the same compound, the activity change, negative = inhibition in [7] was -6.22%.

In the case of `CCCCC/C=C\C/C=C\C/C=C\C/C=C\CCCC(=O)NCC(=O)O`, the Potency entry in experiment [1] and in experiment [2] was “inactive” throughout.

For `CCN(CC)C(=O)[C@@H]1C=C2c3cccc4[nH]cc(c34)C[C@H]2N(C)C1`, in experiment [1], the Potency was 63.1 µM (active). Besides, the Potency result in experiment [2] is “inactive”.

For the compound `CCOC(=O)CC(SP(=S)(OC)OC)C(=O)OCC` (stereo not drawn), the Potency result in experiment [1], in [2], in experiment [6] and in experiment [9] was “inactive” throughout. The outcome in [3] was inactive. For the same compound, the Potency in [4] was 39.9 µM (active) and inactive; in [5], 1.3 µM (active) and 1.74 µM (active); in experiment [8], 30.6 µM (active) and inactive. Also, in experiment [7], the activity change, negative = inhibition is 2.11%.

For `CC(NC(C)(C)C)C(=O)c1cccc(Cl)c1` (stereo not drawn), the Potency result in experiment [1], in [2], in experiment [5], in experiment [7], in experiment [8] and in [9] was “inactive” in each case. The compound was called inactive (in experiment [3]; with Papain (Carica papaya)). Also, the Potency in experiment [4] was 11 µM (active). Moreover, in experiment [7], the activity change, negative = inhibition is -12.4%.

Consider `O=C1c2ccccc2C(=O)c2ccccc21`, for which the Potency result in experiment [1], in [2], in [4], in [5], in experiment [6] and in experiment [7] was “inactive” each time. Moreover, the Potency result in [8] and in [9] was “inactive” throughout. In experiment [3], the compound was called inactive.

In the case of `CN1C(=O)NC(=O)C(C)(C2=CCCCC2)C1=O` (stereo not drawn), the Potency entry in experiment [1], in experiment [2], in experiment [4], in experiment [5], in [8] and in experiment [9] was “inactive” throughout. Further, in [3], the result was inactive. In addition, the activity change, negative = inhibition in experiment [7] came to 3.11%.

In the case of `CCC(C)C(C)(COC(N)=O)COC(N)=O` (stereo not drawn), the Potency result in experiment [1], in [2], in experiment [4], in [5], in experiment [8] and in [9] was “inactive” in each case. Further, the result in experiment [3] was inactive. Also, the activity change, negative = inhibition in [7] is -15.3%.

`NCCc1ccc(O)cc1`: the Potency result in experiment [1], in experiment [2], in experiment [5] and in experiment [8] was “inactive” throughout. In addition, the compound was classed as inactive (in experiment [3]; with Papain (Carica papaya)). Besides, the Potency in experiment [4] is 13.8 µM (active).

With `C#C[C@]1(O)CC[C@H]2[C@@H]3CCC4=CC(=O)CC[C@]4(C)[C@H]3CC[C@@]21C`, the Potency entry in experiment [1], in experiment [2], in experiment [4] and in experiment [5] was “inactive” throughout. In addition, in [3], the result was inactive.

Regarding `COP(=S)(OC)Oc1ccc(S(=O)(=O)N(C)C)cc1`, the Potency entry in experiment [1], in [2], in experiment [4], in experiment [6], in [7] and in experiment [8] was “inactive” each time. Besides, the result in experiment [3] was inactive. The Potency in experiment [5] is 617 nM (active).

On to `NNc1ccccc1`, for which the Potency entry in [1], in experiment [11] and in [5] was “inactive” in each case. For the same compound, in experiment [10], the call was inactive. Besides, the max response in experiment [12] was -1.1% (inactive).

For `O=C(O)CCCc1ccc(N(CCCl)CCCl)cc1`, the Potency entry in experiment [1], in [2], in [4], in experiment [5], in experiment [6] and in experiment [8] was “inactive” each time. In experiment [9], the Potency entry is “inactive”. Moreover, the call in [3] was inactive.

`CC(C)N(CCC(C(N)=O)(c1ccccc1)c1ccccn1)C(C)C` (stereo not drawn): the Potency entry in [1], in experiment [2], in experiment [4], in experiment [5], in [6] and in experiment [8] was “inactive” throughout. Moreover, the Potency result in experiment [9] is “inactive”. The compound was called inactive (in [3]; with Papain (Carica papaya)).

Take `C[C@]12Cc3cn[nH]c3C[C@@H]1CC[C@@H]1[C@@H]2CC[C@@]2(C)[C@H]1CC[C@]2(C)O`: the Potency result in [1], in experiment [2], in [6] and in experiment [9] was “inactive” each time. The result in [3] was inactive. Moreover, the Potency was 1.95 µM (active) in [4] and 692 nM (active) in experiment [5]. Further, the activity change, negative = inhibition in experiment [7] is -13.6%.

As for `O=P1(N(CCCl)CCCl)NCCCO1` (stereo not drawn), the Potency entry in [1], in [2], in [4], in experiment [13], in [5] and in experiment [6] was “inactive” in each case. Moreover, the Potency entry in experiment [7], in experiment [8] and in [9] was “inactive” each time. Also, the compound was called inactive (in [3]; in the experiment with Papain (Carica papaya)).

With `Nc1nc(N)nc(NC2CC2)n1`, the Potency result in experiment [1], in [2], in experiment [4], in experiment [13], in [5] and in experiment [8] was “inactive” in each case. Also, the Potency result in [9] is “inactive”. The outcome in [3] was inactive.

With `COC1CC(=C(c2cccs2)c2cccs2)C[N+](C)(C)C1` (stereo not drawn), the Potency result in [1], in [2], in experiment [5] and in experiment [6] was “inactive” in each case. Besides, in [3], the compound was called inactive. Further, the Potency in experiment [4] was 0.138 µM (active); in [9], 15 µM (active).

As for `C[C@]12CCC(=O)C=C1CC[C@@H]1[C@@H]2CC[C@]2(C)C(=O)CC[C@@H]12`, the Potency result in experiment [1], in experiment [2], in experiment [4], in experiment [13], in experiment [5] and in [6] was “inactive” each time. Also, in experiment [7], the Potency entry was “inactive”. For the same compound, the compound was called inactive in experiment [3].

Consider `C[C@]12CC[C@H]3[C@@H](CCC4=CC(=O)CC[C@@H]43)[C@@H]1CC[C@@H]2OC(=O)CCC1CCCCC1`, for which the Potency entry in experiment [1], in [2] and in [6] was “inactive” each time. The compound was called inactive in [3]. Also, the Potency in [5] is 24500 nM (active); in [8] it was 23.7 µM (active); in [9], 18.8 µM (active).

Consider `ClCCN1CCCC1`, for which the Potency result in experiment [1], in [2], in [4], in experiment [5], in [8] and in [9] was “inactive” throughout. The call in experiment [3] was inactive.

Turning to `CCC(CC)(CNC(=O)CCCO)c1cccc(OC)c1`, the Potency entry in [1], in experiment [2], in [5], in experiment [6], in [8] and in experiment [9] was “inactive” each time. Further, in experiment [3], the compound was classed as inactive. For the same compound, the activity change, negative = inhibition in experiment [7] was -32.3%.
